{
  "source": "PubChem BioAssay (NCI)",
  "note": "“And” between values parts separate entries of the source, which are not always exact repeats. Identical values can stand only once. Compounds without any hit were thinned out: in the full panel of roughly 83,000, 20% have a hit.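 Negative percent growth values reflect cell death: -40 means 40% of the cells present at the start died, and -100 means all died.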 The source made the active and inactive calls. The calls were made as follows: active = growth percent below 10; inactive = the rest.",
  "data": [
    {"tested_on": "MDA-MB-468 breast", "test": "NCI-60 one-dose screen, 48 h (100 = growth as untreated, 0 = no growth, -100 = all killed)", "conditions": "10 µM unless noted", "values": [
      {"smiles": "C=C(C)[C@@H]1CC[C@]2(C(=O)NCCNCCN)CC[C@]3(C)[C@H](CC[C@@H]4[C@@]5(C)C/C(=C/c6ccncc6)C(=O)C(C)(C)[C@@H]5CC[C@]43C)[C@@H]12", "growth": "80.3% (inactive)"},
      {"smiles": "C=C1C(=O)O[C@H]2[C@H]1CC/C(COC(=O)c1cc3ccccc3o1)=C\\CC[C@@]1(C)O[C@@H]21", "growth": "-71.2% (active)"},
      {"smiles": "COc1ccccc1C(C)=O", "growth": "108% (inactive) and 111% (inactive)"},
      {"smiles": "CC(C)=NNc1ccc([N+](=O)[O-])cc1[N+](=O)[O-]", "growth": "96% (inactive)"},
      {"smiles": "CN(C)CCC(=O)Nc1ccc(-n2cc(-c3cccc(NC(=S)Nc4cccc(-c5cn(-c6ccc(NC(=O)CCN(C)C)cc6)nn5)c4)c3)nn2)cc1", "growth": "-9.56% (active)"},
      {"smiles": "NCCN1CCN(c2nccc(-c3ccc4ccccc4c3)n2)CC1", "growth": "56.2% (inactive)"},
      {"smiles": "Cc1ccc2[nH]c(=O)c3c(c2c1)OC(N)=C(C#N)C31C(=O)c2cccc3cccc1c23", "note": "(configuration not stated)", "growth": "95.1% (inactive)"},
      {"smiles": "COc1c(CCC[P+](c2ccccc2)(c2ccccc2)c2ccccc2)cc2c(c1OC)OCO2", "growth": "-28% (active)"},
      {"smiles": "COc1ccc2nc3ccccc3c(NCCNCCO)c2c1", "growth": "-72.9% (active)"},
      {"smiles": "CCOC(=O)c1cc(C(=O)c2ccc(O)c(O)c2)n2ccc(-c3ccn4c(C(=O)c5ccc(O)c(O)c5)cc(C(=O)OCC)c4c3)cc12", "growth": "112% (inactive)"},
      {"smiles": "NC1(N)C=CC2=C(C=C1)C1(N)C3=C(C=CC(N)(N)C=C3)N2C2(N)C3=C(C=CC(N)(N)C=C3)N1C1=C2C=CC(N)(N)C=C1", "growth": "72.3% (inactive)"},
      {"smiles": "O=C1C(=O)/C(=C/c2ccccc2)CCCCCC/C1=C/c1ccccc1", "growth": "65.7% (inactive)"}
    ]}
  ]
}
